Measured values taken from PubChem BioAssay AID953 (National Center for Advancing Translational Sciences (NCATS), 2007).
Some of the results follow. Records with an inconclusive call do not appear. The source made the active and inactive calls. Calls come from the whole dose curve; as a rule, active = well fitted curve in the direction sought with a large enough effect; inconclusive = small, poorly fitted or top-dose-only effect, or effect the other way, or another doubt; inactive = no such curve, though single readings can be large or run the other way.

Test: Confirmation Concentration-Response Assay for Agonists of the Thyroid Stimulating Hormone Receptor: Activators of Intracellular cAMP Concentrations in Parental HEK 293
Source text: NIH Chemical Genomics Center [NCGC] NIH Molecular Libraries Screening Centers Network [MLSCN] MLSCN Grant: 1 X01 MH080680-01 PI Name: Dr. Marvin Gershengorn NCGC Assay Overview: This cell based assay utilized a cyclic nucleotide gated ion channel (CNG) as a biosensor for cAMP induction. HEK 293 cells stably expressing the modified CNG were purchased from BD biosciences (http://www.atto.com/products/actone/features_benefits.shtml) . Stimulation of cAMP production causes the CNG to open and subsequent membrane depolarization to occur. A fluorescent membrane potential dye (BD biosciences) was utilized to detect cAMP stimulation in cells. The cells were maintained in DMEM medium (Invitrogen) containing 10 % FBS (Hyclone), 100 units/ml Penicillin, 100 ug/ml Streptomycin (Invitrogen), and 250 ug/ml Geneticin (Invitrogen) and 1 ug/ml Puromycin (Invitrogen) at 37C in 5% CO2. […]
NCGC Assay Protocol Summary: High Throughput Screening. […] 23 nl/well compound or control was then added to the assay plates, which were incubated for additional 30 min before reading a Envision fluorescence plate reader (Perkin Elmer) in bottom-read mode for fluorescence intensity (emission at 590 nm). Keywords: cAMP, CNG Ion Channel, quantitative high throughput screening, qHTS, HTS, probe identification, CNG, cAMP, cyclic nucleotide gated ion channel PubChem

| Compound | outcome |
| --- | --- |
| CCOC(=O)C1=C(C)OC(N)=C(C(=O)OC)C12C(=O)Nc1ccc(Br)cc12 (configuration not stated) | inactive |
| C=CCN1C(=O)C2(C(C(=O)OCC)=C(N)Oc3c2c(=O)oc2ccccc32)c2ccccc21 (configuration not stated) | inactive |
